Results: PubChem BioAssay (EPA / NIEHS)
Values joined by “and” are separate entries in the source; they are usually repeats but may differ in a detail not shown here. Equal entries are not always repeated. A structure can be active in one record and inactive in another. Active and inactive are the calls of the source. How the source made its calls: active means hit-call score of the fitted dose curve at least 0.9, where 1 is the maximum; inactive means score below 0.9.

Legend:
[1] = read-out: Forkhead box O1 (FOXO1), FOXO1 (gene 2308); assay: LTEA_HepaRG_FOXO1: Life Technologies and Expression Analysis (LTEA) Assay for Forkhead box O1 (FOXO1) using HepaRG (AID 2283456); conditions: mRNA level, 48 h; actives raise or lower the signal
How it was run: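 HepaRG, 48 h exposure, 8-pt half-log series from 100 uM in 0.5% DMSO, duplicates; Fluidigm qRT-PCR mRNA, housekeeping-normalised; bidirectional fit vs DMSO baseline.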

[2] = read-out: growth arrest and DNA damage 45 (GADD45A), GADD45A (gene 1647); assay: LTEA_HepaRG_GADD45A: Life Technologies and Expression Analysis (LTEA) Assay for growth arrest and DNA damage 45 (GADD45A) using HepaRG (AID 2283458); conditions: mRNA level, 48 h; actives raise or lower the signal
How it was run: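 HepaRG, 48 h exposure, 8 conc. (top 100 uM, half-log steps), 0.5% DMSO vehicle, duplicates. Read-out: qRT-PCR mRNA level, housekeeping-normalized (ACTB/GAPDH/POLR2A). Curves fit bidirectionally vs DMSO baseline.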

[3] = read-out: Forkhead box O3 (FOXO3), FOXO3 (gene 2309); assay: LTEA_HepaRG_FOXO3: Life Technologies and Expression Analysis (LTEA) Assay for Forkhead box O3 (FOXO3) using HepaRG (AID 2283459); conditions: mRNA level, 48 h; actives raise or lower the signal
How it was run: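 qRT-PCR readout of FOXO3 transcript, normalized to three housekeeping genes (ACTB, GAPDH, POLR2A); gain or loss fitted against 0.5% DMSO vehicle. HepaRG cells, 48 h chemical exposure, 8-point half-log series, top 100 uM.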

[4] = read-out: ABC Transporter (ABCB1), ABCB1 (gene 5243); assay: LTEA_HepaRG_ABCB1: Life Technologies and Expression Analysis (LTEA) Assay for ABC Transporter (ABCB1) using HepaRG (AID 2283460); conditions: mRNA level, 48 h; actives raise or lower the signal
How it was run: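 HepaRG, 48 h exposure, 8-pt half-log series from 100 uM, 0.5% DMSO vehicle, duplicates. Readout: ABCB1 transcript by Fluidigm TaqMan qRT-PCR, housekeeping-normalized; bidirectional curve fit vs DMSO baseline.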

[5] = read-out: growth arrest and DNA damage 45 (GADD45B), GADD45B (gene 4616); assay: LTEA_HepaRG_GADD45B: Life Technologies and Expression Analysis (LTEA) Assay for growth arrest and DNA damage 45 (GADD45B) using HepaRG (AID 2283461); conditions: mRNA level, 48 h; actives raise or lower the signal
How it was run: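 HepaRG, ~100,000 cells/well, 48 h plating; serum-free induction medium; cpd 100 uM top, half-log x8, 0.5% DMSO, duplicate, 48 h; lysis in RLT, RNA isolation, qRT-PCR; norm ACTB/GAPDH/POLR2A; bidirectional fit vs DMSO.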

[6] = read-out: ABC Transporter (ABCC3), ABCC3 (gene 8714); assay: LTEA_HepaRG_ABCC3: Life Technologies and Expression Analysis (LTEA) Assay for ABC Transporter (ABCC3) using HepaRG (AID 2283462); conditions: mRNA level, 48 h; actives raise or lower the signal
How it was run: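 Human HepaRG, 48 h dosing, 8-pt half-log series from 100 uM, 0.5% DMSO vehicle, duplicates. ABCC3 mRNA by TaqMan qRT-PCR, housekeeping-normalized; bidirectional curve fit vs DMSO.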

[7] = read-out: ABC Transporter (ABCC2), ABCC2 (gene 1244); assay: LTEA_HepaRG_ABCC2: Life Technologies and Expression Analysis (LTEA) Assay for ABC Transporter (ABCC2) using HepaRG (AID 2283464); conditions: mRNA level, 48 h; actives raise or lower the signal
How it was run: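 HepaRG, 48 h post-plating; serum-free induction medium; cpd 8-pt, 100 uM top, half-log, 0.5% DMSO, duplicate, 48 h. Readout: ABCC2 mRNA by qRT-PCR, norm. ACTB/GAPDH/POLR2A. Bidirectional fit vs DMSO baseline.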

[8] = read-out: Broad substrate specificity ATP-binding cassette transporter ABCG2 (Homo sapiens) (UniProt Q9UNQ0); assay: LTEA_HepaRG_ABCG2: Life Technologies and Expression Analysis (LTEA) Assay for ABC Transporter (ABCG2) using HepaRG (AID 2283465); conditions: mRNA level, 48 h; actives raise or lower the signal
How it was run: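 HepaRG, 48 h exposure, 8-pt half-log series from 100 uM, 0.5% DMSO vehicle, duplicates. Readout: ABCG2 transcript by qRT-PCR (Fluidigm array), housekeeping-normalized; bidirectional curve fit relative to DMSO baseline.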

[9] = read-out: ATP-citrate lyase (ACLY), ACLY (gene 47); assay: LTEA_HepaRG_ACLY: Life Technologies and Expression Analysis (LTEA) Assay for ATP-citrate lyase (ACLY) using HepaRG (AID 2283466); conditions: mRNA level, 48 h; actives raise or lower the signal
How it was run: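 qRT-PCR readout of ACLY transcript after 48 h chemical treatment of HepaRG cells; expression normalized to three housekeeping genes. Eight-point half-log series, highest 100 uM, 0.5% DMSO vehicle. Gain or loss fitted against DMSO baseline.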

[10] = read-out: Peroxisomal acyl-coenzyme A oxidase 1 (ACOX1) gene, ACOX1 (gene 51); assay: LTEA_HepaRG_ACOX1: Life Technologies and Expression Analysis (LTEA) Assay for Peroxisomal acyl-coenzyme A oxidase 1 (ACOX1) gene using HepaRG (AID 2283467); conditions: mRNA level, 48 h; actives raise or lower the signal
How it was run: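 HepaRG, 48 h chemical exposure, 8-pt half-log series from 100 uM top, 0.5% DMSO vehicle, duplicates. Readout: ACOX1 mRNA by Fluidigm qRT-PCR, housekeeping-normalized; bidirectional fit vs DMSO baseline.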

[11] = read-out: Alkaline Phosphatase, Placental (ALPP) gene, ALPP (gene 250); assay: LTEA_HepaRG_ALPP: Life Technologies and Expression Analysis (LTEA) Assay for Alkaline Phosphatase, Placental (ALPP) gene using HepaRG (AID 2283468); conditions: mRNA level, 48 h; actives raise or lower the signal;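 on AC50: differentiated human HepaRG liver cells in serum-free induction medium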
How it was run: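 HepaRG, 48 h plating then 48 h dosing, serum-free induction medium, 0.5% DMSO. 8 conc, half-log, max 100 uM, duplicates. Endpoint: ALPP transcript by qRT-PCR, housekeeping-normalized; gain or loss fitted vs DMSO.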

[12] = read-out: Bcl-2 (BAD) gene, BAD (gene 572); assay: LTEA_HepaRG_BAD: Life Technologies and Expression Analysis (LTEA) Assay for Bcl-2 (BAD) gene using HepaRG (AID 2283469); conditions: mRNA level, 48 h; actives raise or lower the signal
How it was run: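 HepaRG, 48 h exposure, 8-pt half-log curve from 100 uM in 0.5% DMSO, duplicates. Readout: TaqMan qRT-PCR for BAD mRNA, housekeeping-normalised (ACTB/GAPDH/POLR2A); gain or loss fitted against DMSO baseline.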

[13] = read-out: Bcl-2 (BAX) gene, BAX (gene 581); assay: LTEA_HepaRG_BAX: Life Technologies and Expression Analysis (LTEA) Assay for Bcl-2 (BAX) gene using HepaRG (AID 2283470); conditions: mRNA level, 48 h; actives raise or lower the signal
How it was run: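 qRT-PCR read-out of BAX mRNA, normalized to three housekeeping genes, after 48 h chemical exposure of human HepaRG cells in serum-free induction medium; eight-point half-log series, top 100 uM, 0.5% DMSO vehicle; bidirectional fit versus DMSO.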

[14] = read-out: Alpha-fetoprotein (AFP) gene, AFP (gene 174); assay: LTEA_HepaRG_AFP: Life Technologies and Expression Analysis (LTEA) Assay for Alpha-fetoprotein (AFP) gene using HepaRG (AID 2283472); conditions: mRNA level, 48 h; actives raise or lower the signal
How it was run: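 qRT-PCR (Fluidigm TaqMan) readout of AFP transcript, normalized to three housekeeping genes, fitted bidirectionally against 0.5% DMSO baseline. HepaRG cells received chemicals for 48 h in serum-free induction medium, top concentration 100 uM, half-log steps.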

BCL2L11 (gene 10018) = assay: LTEA_HepaRG_BCL2L11: Life Technologies and Expression Analysis (LTEA) Assay for Bcl-2 (BCL2L11) gene using HepaRG (AID 2283473); conditions: mRNA level, 48 h; actives raise or lower the signal
How it was run: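 Read-out is BCL2L11 transcript level by qRT-PCR, normalized to three housekeeping genes and fitted bidirectionally against 0.5% DMSO vehicle. HepaRG cells received chemicals for 48 h in serum-free induction medium, 100 uM down in half-log dilutions.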

[15] = read-out: Apolipoprotein A-V (APOA5) gene, APOA5 (gene 116519); assay: LTEA_HepaRG_APOA5: Life Technologies and Expression Analysis (LTEA) Assay for Apolipoprotein A-V (APOA5) gene using HepaRG (AID 2283474); conditions: mRNA level, 48 h; actives raise or lower the signal
How it was run: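 Readout is APOA5 transcript level by qRT-PCR on Fluidigm dynamic arrays, normalized to three housekeeping genes. HepaRG cultures received chemicals for 48 h at up to 100 uM (half-log steps, 0.5% DMSO), with gain or loss scored relative to DMSO.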

[16] = read-out: Apoptosis regulator Bcl-2 (Homo sapiens) (UniProt P10415); assay: LTEA_HepaRG_BCL2: Life Technologies and Expression Analysis (LTEA) Assay for Bcl-2 gene using HepaRG (AID 2283475); conditions: mRNA level, 48 h; actives raise or lower the signal
How it was run: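 qRT-PCR read-out (Fluidigm TaqMan) of BCL2 transcript, normalised to three housekeeping genes, after 48 h chemical exposure of HepaRG cells; 8-point half-log series, top 100 uM, 0.5% DMSO vehicle. Gain or loss of signal fitted relative to DMSO baseline.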

[17] = read-out: ABC Transporter (ABCB11), ABCB11 (gene 8647); assay: LTEA_HepaRG_ABCB11: Life Technologies and Expression Analysis (LTEA) Assay for ABC Transporter (ABCB11) using HepaRG (AID 2283463); conditions: mRNA level, 48 h; actives raise or lower the signal
How it was run: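 HepaRG, 48 h exposure, 8-pt half-log CRC top 100 uM, 0.5% DMSO vehicle, duplicates. Readout: TaqMan qRT-PCR of ABCB11 mRNA, housekeeping-normalized (ACTB/GAPDH/POLR2A). Bidirectional fit vs DMSO baseline.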

[18] = read-out: adenosine kinase (ADK) gene, ADK (gene 132); assay: LTEA_HepaRG_ADK: Life Technologies and Expression Analysis (LTEA) Assay for adenosine kinase (ADK) gene using HepaRG (AID 2283471); conditions: mRNA level, 48 h; actives raise or lower the signal
How it was run: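 Differentiated HepaRG cells dosed 48 h in serum-free induction medium, 0.5% DMSO vehicle, eight half-log concentrations from 100 uM, in duplicate. ADK mRNA by TaqMan qRT-PCR normalised to ACTB, GAPDH, POLR2A; bidirectional fit versus DMSO.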

[19] = CEETOX_H295R_TESTO: CeeTox H295R High-throughput Steroidogenesis Assay for Testosterone (TESTO) (AID 2283457); conditions: actives raise or lower the signal
How it was run: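 H295R, passage ≤10, 48 h dosing; media extracted with MTBE → HPLC-MS/MS for testosterone; 7-pt standard curve sets LLOQ/ULOQ; bidirectional fit vs DMSO; MTT viability same wells.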

Measured: AC50

Sequence of Apoptosis regulator Bcl-2 (Homo sapiens) (P10415 whole entry, looked up): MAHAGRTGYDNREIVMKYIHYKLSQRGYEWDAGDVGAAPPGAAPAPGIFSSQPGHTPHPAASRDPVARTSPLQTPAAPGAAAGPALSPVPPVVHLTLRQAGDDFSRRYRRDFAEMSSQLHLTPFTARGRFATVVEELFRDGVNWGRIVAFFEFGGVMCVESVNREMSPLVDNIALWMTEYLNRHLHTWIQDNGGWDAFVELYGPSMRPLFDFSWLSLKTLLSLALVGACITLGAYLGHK
Sequence of Broad substrate specificity ATP-binding cassette transporter ABCG2 (Homo sapiens) (Q9UNQ0 whole entry, looked up): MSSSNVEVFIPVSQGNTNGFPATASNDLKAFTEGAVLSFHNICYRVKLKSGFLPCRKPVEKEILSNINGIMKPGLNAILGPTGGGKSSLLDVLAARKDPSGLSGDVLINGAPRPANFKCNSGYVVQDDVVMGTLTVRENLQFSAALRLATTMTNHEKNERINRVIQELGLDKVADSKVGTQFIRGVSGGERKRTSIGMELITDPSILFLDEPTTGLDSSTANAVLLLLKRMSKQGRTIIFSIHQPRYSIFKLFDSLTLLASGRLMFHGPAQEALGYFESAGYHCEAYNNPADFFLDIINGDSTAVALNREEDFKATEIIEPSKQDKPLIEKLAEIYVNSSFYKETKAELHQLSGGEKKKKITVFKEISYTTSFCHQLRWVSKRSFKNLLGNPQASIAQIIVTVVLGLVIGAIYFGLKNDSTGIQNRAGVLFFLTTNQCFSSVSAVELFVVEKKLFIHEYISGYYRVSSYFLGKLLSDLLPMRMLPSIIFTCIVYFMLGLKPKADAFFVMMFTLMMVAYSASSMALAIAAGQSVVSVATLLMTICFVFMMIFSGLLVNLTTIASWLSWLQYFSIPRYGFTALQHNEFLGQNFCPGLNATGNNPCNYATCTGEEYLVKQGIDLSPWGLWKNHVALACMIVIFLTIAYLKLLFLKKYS

CCCN(CCC)c1c([N+](=O)[O-])cc(S(N)(=O)=O)cc1[N+](=O)[O-]
inactive: [1] | [2] | [3] | [5] | [8] | [9] | [10] | [11] | [12] | [13] | [14] | BCL2L11 (gene 10018) | [15] | [16]
active: [1] 90.2 µM | [2] 85.9 µM | [3] 93.9 µM and 76.9 µM | [4] 89.8 µM and 84.8 µM and 82.3 µM | [5] 93.5 µM and 93.2 µM | [6] 93.6 µM and 74.3 µM and 90.4 µM | [7] 92.1 µM and 82.3 µM and 84.7 µM | [8] 15.8 µM | [9] 94.3 µM | [10] 77.5 µM | [12] 74.1 µM | [14] 15.8 µM | BCL2L11 (gene 10018) 95.3 µM and 84.3 µM

CCOc1cc(Oc2ccc(C(F)(F)F)cc2Cl)ccc1[N+](=O)[O-]
active: [17] 19.1 µM | [8] 9.39 µM | [10] 50 µM | [11] 40.3 µM | [14] 39.1 µM | [15] 30.8 µM | [16] 33.5 µM
not listed: [18] | [19]
inactive: all other assays above

Oc1ccccc1-c1ccccc1
not listed: [18] | [19]
inactive: all other assays above

O=C(O)c1nc(Cl)ccc1Cl
active: [11] 27.3 µM
inactive: [1] | [2] | [3] | [4] | [5] | [6] | [7] | [8] | [9] | [10] | [11] | [12] | [13] | [18] | [14] | BCL2L11 (gene 10018) | [15] | [16]

CCCC1COC(Cn2cncn2)(c2ccc(Cl)cc2Cl)O1 (stereo not given)
active: [1] 76.1 µM | [2] 67.2 µM | [6] 12.2 µM | [7] 68.5 µM | [8] 22.2 µM | [9] 11.9 µM | [10] 25.9 µM | [11] 25.6 µM | [13] 81 µM | [14] 24 µM | [15] 47.4 µM | [16] 33.7 µM
inactive: [19] | [3] | [4] | [5] | [12] | BCL2L11 (gene 10018)
